From PubChem BioAssay (NCI) come the findings set out here.

Each structure is given as a SMILES string. About 83,000 compounds went through this panel and 20% of them were active in at least one assay; those are over-represented in the sample as a whole.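 Testing used 96-well plates and a 48-hour single-concentration exposure. Example: -40 means 40% of the starting cells died.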 A number with no mark means an inactive call. Activity calls are given as the source filed them. Rule for the calls: active = growth percent below 10; inactive = the rest.

Test systems include OVCAR-8 ovarian; OVCAR-5 ovarian; OVCAR-4 ovarian; SK-OV-3 ovarian; IGROV1 ovarian; OVCAR-3 ovarian; HS 578T breast; NCI/ADR-RES ovarian; T-47D breast; BT-549 breast; MDA-MB-435 melanoma; SW-620 colon; MCF7 breast; HCT-116 colon; HCC-2998 colon; KM12 colon; RPMI-8226 leukemia.
Holding throughout (experiment): NCI-60 one-dose screen, 48 h (100 = growth as untreated, 0 = no growth, -100 = all killed)
Holding throughout (conditions): 10 µM unless noted

As to `O=C(CO[N+](=O)[O-])Nc1ccc(C(=O)/C=C/c2ccc(Cl)cc2)cc1`, the growth in the test on OVCAR-8 ovarian is 27.2%; with OVCAR-5 ovarian, 66.9%; in the test with OVCAR-4 ovarian, 76.1%; in the test on SK-OV-3 ovarian, 89.3%; in the test on IGROV1 ovarian, -26% (active); in the test with OVCAR-3 ovarian it was 0.332% (active). For the same molecule, the growth with HS 578T breast was 89.7%; in the test on NCI/ADR-RES ovarian it was 29.9%; in the test with T-47D breast it was 55.5%; in the test on BT-549 breast, 18.9%; in the test with MDA-MB-435 melanoma, -2.76% (active); in the test on SW-620 colon, -61.8% (active). The growth in the test on MCF7 breast was 1.64% (active); in the test with HCT-116 colon, -49.2% (active); in the test on HCC-2998 colon, -61.3% (active); with KM12 colon, -60.6% (active).

Regarding `Cc1csc2ccc(Cl)cc12`, the growth is 109% in the test with RPMI-8226 leukemia; 102% in the test on OVCAR-5 ovarian; 98.1% in the test with OVCAR-4 ovarian; 96.5% with SK-OV-3 ovarian; 104% in the test with IGROV1 ovarian; 111% in the test with OVCAR-3 ovarian. Moreover, the growth with HS 578T breast was 104%; in the test on NCI/ADR-RES ovarian, 103%; in the test with T-47D breast, 104%; in the test with BT-549 breast, 104%; in the test with MDA-MB-435 melanoma it was 103%; in the test with SW-620 colon, 102%. The growth with MCF7 breast was 98.3%; in the test on HCT-116 colon it was 106%; with HCC-2998 colon, 109%; in the test with KM12 colon, 111%.

Take `CN1Cc2c(cc(CN3CCCCC3)n2C)C(c2ccc(Br)cc2)C1` (stereo not given): the growth in the test on RPMI-8226 leukemia is 81.4%; in the test with OVCAR-8 ovarian, 96.9%; with OVCAR-5 ovarian, 96.1%; in the test with OVCAR-4 ovarian, 86.6%; in the test with SK-OV-3 ovarian, 93.7%; in the test on OVCAR-3 ovarian it was 95.4%. Further, the growth in the test on HS 578T breast is 76.3%; with NCI/ADR-RES ovarian, 88.1%; in the test with BT-549 breast, 83.1%; in the test with MDA-MB-435 melanoma it was 65.5%; in the test with SW-620 colon, 90.8%; with MCF7 breast it was 71.8%. For the same molecule, the growth in the test on HCT-116 colon is 61.8%; in the test on HCC-2998 colon, 84.2%; in the test with KM12 colon it was 94.5%.

As to `Nc1nc(-c2ccc(F)cc2)cc(-c2cnn(-c3ccccc3)n2)n1`, the growth in the test on OVCAR-8 ovarian was 100%; in the test on OVCAR-5 ovarian, 110%; with OVCAR-4 ovarian, 111%; in the test on OVCAR-3 ovarian, 105%; in the test with HS 578T breast, 106%; in the test on NCI/ADR-RES ovarian, 106%. In addition, the growth in the test on T-47D breast was 87.1%; in the test on BT-549 breast, 119%; in the test on MDA-MB-435 melanoma, 106%; with SW-620 colon, 99.3%; with MCF7 breast, 79.9%; in the test with HCT-116 colon it was 106%. Further, the growth was 111% in the test on HCC-2998 colon and 100% with KM12 colon.

On to `CC/C(=C(\c1ccccc1)c1ccc(OCCNC)cc1)c1ccccc1`, for which the growth in the test on RPMI-8226 leukemia is -40.9% (active); in the test on OVCAR-8 ovarian, -49.6% (active); in the test on OVCAR-5 ovarian it was -85.2% (active); with OVCAR-4 ovarian, -67.1% (active); in the test with SK-OV-3 ovarian, -53.8% (active); in the test on IGROV1 ovarian, -93% (active). Besides, the growth was -92.1% (active) in the test on OVCAR-3 ovarian; -55.6% (active) in the test on HS 578T breast; -87.3% (active) with NCI/ADR-RES ovarian; -91.2% (active) in the test with BT-549 breast; -93.8% (active) in the test with MDA-MB-435 melanoma; -57.6% (active) in the test with SW-620 colon. Also, the growth was -95.8% (active) in the test with MCF7 breast, -96% (active) in the test on HCT-116 colon, -99.7% (active) in the test with HCC-2998 colon and -77.7% (active) in the test with KM12 colon.

On to `Cc1cc2c(cc1C)NC1=C(N2)OC(c2c3ccccc3cc3ccccc23)C1=O` (stereo not given), for which the growth was 30.6% in the test with RPMI-8226 leukemia; -27.4% (active) in the test with OVCAR-8 ovarian; 13.9% with OVCAR-5 ovarian; 75.5% in the test with OVCAR-4 ovarian; 52% in the test on SK-OV-3 ovarian; 17.4% in the test with IGROV1 ovarian. In addition, the growth in the test with OVCAR-3 ovarian was 23.3%; with HS 578T breast it was 32.5%; with NCI/ADR-RES ovarian it was -41.7% (active); with BT-549 breast, 0.106% (active); with MDA-MB-435 melanoma, -7.13% (active); with SW-620 colon it was 19.3%. Further, the growth in the test on MCF7 breast is 5.73% (active); in the test on HCT-116 colon it was -5.82% (active); with HCC-2998 colon, 7.57% (active); in the test on KM12 colon, 9.94% (active).

With `O=C(/C=C/c1cc2ccccc2[nH]c1=O)/C=C/c1cc2ccccc2[nH]c1=O`, the growth in the test with RPMI-8226 leukemia was -16.8% (active); with OVCAR-8 ovarian, 4.07% (active); with OVCAR-5 ovarian, 15.6%; in the test on OVCAR-4 ovarian it was 38.3%; in the test with SK-OV-3 ovarian, 8.82% (active); in the test on OVCAR-3 ovarian, -58% (active). Further, the growth is 19.9% in the test with HS 578T breast; 57.2% in the test on NCI/ADR-RES ovarian; 15.2% in the test with T-47D breast; -45.5% (active) with BT-549 breast; -41.6% (active) with MDA-MB-435 melanoma; -39.5% (active) in the test on SW-620 colon. Further, the growth in the test on MCF7 breast is -42.3% (active); in the test on HCT-116 colon it was -71.1% (active); with HCC-2998 colon, -88.9% (active); with KM12 colon, -83.7% (active).

In the case of `C[C@@H]1CC[C@@H]2[C@@H]1[C@H](OC(=O)/C=C/c1ccccc1)[C@]1(c3ccccc3)C[C@@H](OC(=O)CO)[C@@]2(C)O1`, the growth in the test on OVCAR-8 ovarian is 54.3%; in the test on OVCAR-5 ovarian, 99.8%; in the test on OVCAR-4 ovarian, 103%; in the test on SK-OV-3 ovarian, 96.1%; in the test with IGROV1 ovarian it was 93.6%; in the test with OVCAR-3 ovarian, 103%. Further, the growth with HS 578T breast was -20% (active); with NCI/ADR-RES ovarian, 62.1%; with T-47D breast, 89.5%; in the test on BT-549 breast it was 17.1%; in the test on MDA-MB-435 melanoma, 99.2%; in the test with SW-620 colon, 96.6%. In addition, the growth is 84.3% in the test on MCF7 breast, 89.5% in the test with HCT-116 colon, 99.4% in the test on HCC-2998 colon and 96% in the test on KM12 colon.

In the case of `COc1ccc(-c2nn(-c3ccccc3)cc2/C=C2\SC(=O)NC2=O)cc1`, the growth is 101% in the test with OVCAR-8 ovarian; 99.4% with OVCAR-5 ovarian; 89.5% in the test with OVCAR-4 ovarian; 93.3% in the test with SK-OV-3 ovarian; 103% in the test on IGROV1 ovarian; 106% in the test with HS 578T breast. The growth was 106% with NCI/ADR-RES ovarian; 85.9% with T-47D breast; 101% in the test with BT-549 breast; 108% in the test on MDA-MB-435 melanoma; 107% in the test on SW-620 colon; 85.2% in the test with MCF7 breast. Further, the growth is 95.1% with HCT-116 colon, 109% in the test on HCC-2998 colon and 98.1% in the test with KM12 colon.

In the case of `COc1ccc(-c2c3c(nc4n[nH]c(-c5ccc(Cl)cc5)c24)-c2ccccc2C(=O)C3=O)cc1`, the growth in the test with RPMI-8226 leukemia is -11.4% (active); with OVCAR-8 ovarian, 3.87% (active); in the test with OVCAR-5 ovarian, 51.5%; in the test on OVCAR-4 ovarian, 23%; in the test with SK-OV-3 ovarian it was 42.5%; in the test on OVCAR-3 ovarian it was -17.2% (active). The growth is 7.1% (active) with HS 578T breast; -3.63% (active) in the test on NCI/ADR-RES ovarian; 17% in the test on T-47D breast; 20.5% in the test on BT-549 breast; -86.2% (active) in the test with MDA-MB-435 melanoma; -66.1% (active) in the test on SW-620 colon. In addition, the growth with MCF7 breast was 1.77% (active); with HCT-116 colon, -44.5% (active); in the test on HCC-2998 colon, -25.5% (active).
